HepG2 viability – HepG2 cytotoxicity, counter-screen for TGF-b inhibitors. HepG2 CAGA-GFP viability, ATP luminescence, 18 h. Potency, µM (highest dose often 46.1 µM), for the others: top-dose activity change, negative = cytotoxicity, usual class: cytotoxic. 410,000 compounds, 0.76% hits. AID 588856
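HepG2 CAGA-GFP cells (1000/well, DMEM with 1% FBS) received compound, then TGF-beta at 500 pg/mL final, and were incubated 18 hours at 37 degrees C. Viability was read by CellTiter-Glo luminescence. Media-only wells were set as complete cell-killing and DMSO as no toxicity.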
TGFb inhibitor – blocks TGF-b signaling. HepG2 CAGA-GFP TGF-b/SMAD3 reporter, GFP fluorescence, 18 h; TGF-beta stimulated, 500 pg/mL final. Potency, µM (top dose mostly 46.1 µM), inactives show at the highest dose activity, negative = inhibition, actives largely listed as inhibitors. 410,000 compounds, 1.2% hits. AID 588855; further: on the % scale 0 is the no-effect control and ±100 the full control effect; nearly all actives have a fitted effect of over 65% in size
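Inhibition was scored as loss of TGF-beta-induced (500 pg/mL final, 18 hours, 37 degrees C) GFP in HEPG2 cells carrying a CAGA-GFP reporter, in DMEM with 1% FBS. Well GFP was summed per cell; Activity was normalised to unstimulated and stimulated DMSO wells, then concentration-response fitting.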
HT1080 IDH1KD tx – toxicity to HT-1080 IDH1 knockdown cells (counter line); HT-1080 IDH1 knockdown viability, ATP luminescence, 48 h; Potency, µM (series often up to 46.1 µM), for the others: at the highest dose activity, negative = toxicity, most hits filed as cytotoxic; 360,000 compounds, 2% hits;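 further: 0% = DMSO wells and -100% = cell-free medium wells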
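In this qHTS, HT-1080 cells depleted of IDH1 are exposed for 48 h at 37 °C to compound titrations. Toxicity is scored from CellTiter-Glo luminescence, with DMSO as full viability and medium alone as none.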
DT40 TDP1 no CPT – qHTS for Inhibitors of human tyrosyl-DNA phosphodiesterase 1 (TDP1): qHTS in cells in absence of CPT | DT40 Tdp1-/- hTDP1 cells, no CPT, ATP luminescence, 48 h | Potency, µM (series often up to 46.2 µM), for inactives: top-dose activity change, negative = growth inhibition, usual class: inhibitors | 420,000 compounds, 15% hits | AID 686978, 2013; further: on the % scale 0 is the no-effect control and ±100 the full control effect; nearly all actives have a fitted effect of over 55% in size
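Cells were dispensed at 400 per well, compounds added by pin tool, plates incubated ≥48 hr at 37 °C, then CellTiter-Glo added for 30 min at room temperature before luminescence reading. Line: DT40 Tdp1-/- complemented with hTDP1; camptothecin omitted.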
HT1080NT lethal – kills 2HG-producing HT-1080-NT fibrosarcoma cells | Potency, µM (highest dose often 46.1 µM), inactives show at the highest dose activity, negative = less viability, hits mostly cytotoxic | 360,000 compounds, 1.6% hits | HT-1080-NT fibrosarcoma viability, CellTiter-Glo ATP luminescence, 48 h | AID 686970;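 further: NT is the 2HG producing partner of a matched IDH1 knockdown line; 0% = DMSO-treated cells and -100% = media-only wells without cells; nearly all actives have a fitted effect of over 55% in size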
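Compounds were tested in concentration-response format on HT-1080-NT cells for 48 hours at 37 degrees C. Cell viability came from CellTiter-Glo luminescence; curves were classified by r2, response magnitude and activity.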
DT40 TDP1 CPT – growth inhibition of DT40 Tdp1-/-;hTDP1 cells with camptothecin (screen for TDP1 inhibitors); AID 686979; Potency, µM (highest dose often 46.2 µM), without a hit: at the highest dose activity change, negative = growth inhibition, actives largely listed as inhibitors; 420,000 compounds, 12% hits; chicken DT40 Tdp1-/-;hTDP1 cells + 20 nM CPT, ATP luminescence, 48 h; further: on the % scale 0 is the no-effect control and ±100 the full control effect; nearly all actives have a fitted effect of over 55% in size
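Chicken DT40 Tdp1-/- cells complemented with human TDP1, 400 cells/well, exposed to compounds plus 20 nM camptothecin for at least 48 h at 37 C; viability read as ATP content by CellTiter-Glo luminescence.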
* = called active by the depositor. The list is not random: actives were taken first. Their share in the collection is about 17%. The call rests on the fitted dose curve; in most records, active means well fitted curve in the direction sought with a large enough effect; inconclusive means small, poorly fitted or top-dose-only effect, or another doubt; inactive means no such curve, though single readings can be large; an effect the other way counts as inactive or inconclusive. Potency means the concentration at half of the fitted maximal effect.

CC(=O)c1ccc(NC(=O)/C(=C\c2cccs2)NC(=O)c2ccco2)cc1 was read as HepG2 viability 5.0%, TGFb inhibitor -24.7%, HT1080 IDH1KD tx -12.1%, DT40 TDP1 no CPT 8.8%, HT1080NT lethal -24.4% and DT40 TDP1 CPT -5.2%.
For CCOc1cc(C2c3c(oc4cc(C)c(Cl)cc4c3=O)C(=O)N2Cc2ccco2)ccc1O (configuration not stated) the results were HepG2 viability 5.0%, TGFb inhibitor -6.5%, HT1080 IDH1KD tx 14.3%, DT40 TDP1 no CPT 16.4µM*, HT1080NT lethal -2.8% and DT40 TDP1 CPT 18.4µM*.
N#C/C(=C\c1ccc(Cl)c([N+](=O)[O-])c1)c1ccccn1 was read as HepG2 viability -44.6%, TGFb inhibitor inconclusive, HT1080 IDH1KD tx 10.3µM*, DT40 TDP1 no CPT 20.6µM*, HT1080NT lethal 14.6µM* and DT40 TDP1 CPT 20.6µM*.
`CCN(C(=O)CCc1nc(-c2ccc(C)cc2)no1)c1cccc(Cl)c1` gave HepG2 viability -2.4%, TGFb inhibitor 12.6µM*, DT40 TDP1 no CPT inconclusive and DT40 TDP1 CPT 20.6µM*.
For Cc1noc(C)c1CSc1nnc2scc(-c3ccc(Cl)cc3)n12 the results were HepG2 viability -32.2%, TGFb inhibitor 41.8%, HT1080 IDH1KD tx 5.0%, DT40 TDP1 no CPT -22.2%, HT1080NT lethal 2.3% and DT40 TDP1 CPT -17.4%.
For O=C(CSc1nc(=O)[nH]c2c1CCC2)Nc1cc(C(F)(F)F)ccc1Cl the results were HepG2 viability 5.7%, TGFb inhibitor 13.8%, DT40 TDP1 no CPT inconclusive and DT40 TDP1 CPT inconclusive.
For COc1ccc2nc3oc(C(=O)NC4CCN(Cc5ccccc5)CC4)cc3cc2c1 the results were HepG2 viability -14.2%, TGFb inhibitor 2.1%, HT1080 IDH1KD tx -20.7%, DT40 TDP1 no CPT 17.8µM*, HT1080NT lethal inconclusive and DT40 TDP1 CPT 17.8µM*.
Screening O=C(CSc1nnc(-c2ccc3c(c2)OCO3)o1)Nc1ncc(Cl)cc1Cl returned HepG2 viability -25.5%, TGFb inhibitor inconclusive, HT1080 IDH1KD tx inconclusive, DT40 TDP1 no CPT 20.6µM*, HT1080NT lethal inconclusive and DT40 TDP1 CPT 20.6µM*.
Screening CCOc1ccc2ccccc2c1C(=O)N1CCN(c2ccccc2)CC1 returned HepG2 viability -15.3%, TGFb inhibitor 4.5%, HT1080 IDH1KD tx 7.94µM*, DT40 TDP1 no CPT 16.4µM*, HT1080NT lethal inconclusive and DT40 TDP1 CPT inconclusive.
CCC(=O)N1c2ccccc2CC1C(=O)NCCN1CCN(c2cc(Cl)ccc2C)CC1 (configuration not stated) was read as HepG2 viability -31.8%, TGFb inhibitor -14.0%, DT40 TDP1 no CPT inconclusive and DT40 TDP1 CPT 20.6µM*.
Screening O=C(NCCN1C(=O)S/C(=C\c2cccnc2)C1=O)c1cc(S(=O)(=O)N2CCOCC2)ccc1F returned HepG2 viability -17.1%, TGFb inhibitor 2.6%, HT1080 IDH1KD tx -3.8%, DT40 TDP1 no CPT 18.4µM*, HT1080NT lethal -0.4% and DT40 TDP1 CPT inconclusive.
CC(C)C(C(=O)Nc1ccncc1)c1ccc(Cl)cc1 (configuration not stated) was read as HepG2 viability -41.9%, TGFb inhibitor inconclusive, HT1080 IDH1KD tx inconclusive, DT40 TDP1 no CPT 16.4µM*, HT1080NT lethal -17.2% and DT40 TDP1 CPT inconclusive.
`OCC1CCCN(C(=S)Nc2ccc(Nc3ccccc3)cc2)C1` (configuration not stated) gave HepG2 viability -18.7%, TGFb inhibitor -4.2%, HT1080 IDH1KD tx -3.0%, DT40 TDP1 no CPT -52.2%, HT1080NT lethal -5.4% and DT40 TDP1 CPT -5.7%.
O=C1N(Cc2cccc(Cl)c2)C[C@@H]2C[C@@H](c3ccco3)N3CCC[C@@]123 was read as HepG2 viability 1.5%, TGFb inhibitor 4.1%, HT1080 IDH1KD tx 20.9%, DT40 TDP1 no CPT -10.9%, HT1080NT lethal 1.3% and DT40 TDP1 CPT 20.3%.
Screening O=C(Cn1ncc2ccsc2c1=O)N1CCN(c2ccc(Cl)cc2)CC1 returned HepG2 viability -21.3% and TGFb inhibitor -0.1%.
For CCCC(O)(c1ccccc1)C(CN1CCOCC1)c1ccccc1 (configuration not stated) the results were HepG2 viability -1.1%, TGFb inhibitor 0.0%, HT1080 IDH1KD tx 12.3%, DT40 TDP1 no CPT inconclusive, HT1080NT lethal 6.2% and DT40 TDP1 CPT 20.6µM*.
Screening CCCCC(c1nnnn1CC1CCCO1)N1CCN(Cc2ccccc2)CC1 (configuration not stated) returned HepG2 viability -21.6%, TGFb inhibitor 0.2%, HT1080 IDH1KD tx -0.6%, DT40 TDP1 no CPT -11.8%, HT1080NT lethal -12.4% and DT40 TDP1 CPT -14.4%.
Screening CCOc1ccc(NC(=O)Cn2cc(C(=O)c3ccc(C)c(C)c3)c(=O)c3cc(OC)c(OC)cc32)cc1 returned HepG2 viability -12.1%, TGFb inhibitor 3.6%, DT40 TDP1 no CPT -1.0% and DT40 TDP1 CPT -11.8%.
For Cc1nc(SCC(=O)N(CC(C)C)C2CCS(=O)(=O)C2)c(C#N)c(C)c1C (configuration not stated) the results were HepG2 viability 2.5%, TGFb inhibitor 0.6%, HT1080 IDH1KD tx 9.5%, DT40 TDP1 no CPT -6.7%, HT1080NT lethal 2.1% and DT40 TDP1 CPT -25.4%.
`Fc1ccc(Nc2nc3nonc3nc2Nc2cccc(C(F)(F)F)c2)cc1` gave HepG2 viability -109.1%, TGFb inhibitor 0.708µM*, DT40 TDP1 no CPT 0.164µM* and DT40 TDP1 CPT 0.326µM*.
Screening Cc1ccc(NC(=O)Cn2c(=O)n(CCCCC(=O)NCc3ccccc3Cl)c(=O)c3ccccc32)cc1C returned HepG2 viability 1.8%, TGFb inhibitor -15.4%, DT40 TDP1 no CPT inconclusive and DT40 TDP1 CPT inconclusive.
`O=C(NN1C(=O)c2ccccc2NC1c1ccoc1)c1ccc([N+](=O)[O-])cc1` (configuration not stated) gave HepG2 viability -19.1%, TGFb inhibitor inconclusive, HT1080 IDH1KD tx -4.6%, DT40 TDP1 no CPT 7.8%, HT1080NT lethal 0.9% and DT40 TDP1 CPT -17.0%.
Nc1ccn([C@@H]2O[C@H](CO)[C@@H](O)C2O)c(=O)n1 (some centres not stated) was read as HepG2 viability -23.3%, TGFb inhibitor 2.7%, HT1080 IDH1KD tx inconclusive, DT40 TDP1 no CPT 0.0411µM*, HT1080NT lethal inconclusive and DT40 TDP1 CPT 0.0366µM*.

Screening data as filed in PubChem.
